# The supplement of paper PMC10849652
# Targets with a hit are over-represented here; the source holds about 8,800 in all. About 0.5% of all pairs of compound and target were hits.
# Compound: CN1CCN(c2nc(C3=C(c4c[nH]c5ccccc45)C(=O)NC3=O)c3ccccc3n2)CC1 [sotrastaurin]
# Assay: log2 fold change, soluble protein after heating vs DMSO (PISA); higher = thermal stabilisation; K562 lysate, 10 uM; active = over 0.2 and 3.5 SD of the protein, either way, in both replicates (recomputed)
# How it was run: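 A 30 min treatment with 10 μM compound was applied to crude K562 extract at 1 mg/mL protein in PBS pH 7.4 with 1 mM MgCl2. Heating for 3 min spanned 48°C-58°C, after which aliquots were pooled, adjusted to 0.5% NP-40 at 4°C and spun at 21,000xg for 90 min. TMTpro 16plex LC-MS/MS of the supernatant, with channel sums equalised, gave values recorded as log-two fold change in thermal stability against solvent controls, from duplicates.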
# Chain of UniProt P04150 (P04150 whole entry, looked up): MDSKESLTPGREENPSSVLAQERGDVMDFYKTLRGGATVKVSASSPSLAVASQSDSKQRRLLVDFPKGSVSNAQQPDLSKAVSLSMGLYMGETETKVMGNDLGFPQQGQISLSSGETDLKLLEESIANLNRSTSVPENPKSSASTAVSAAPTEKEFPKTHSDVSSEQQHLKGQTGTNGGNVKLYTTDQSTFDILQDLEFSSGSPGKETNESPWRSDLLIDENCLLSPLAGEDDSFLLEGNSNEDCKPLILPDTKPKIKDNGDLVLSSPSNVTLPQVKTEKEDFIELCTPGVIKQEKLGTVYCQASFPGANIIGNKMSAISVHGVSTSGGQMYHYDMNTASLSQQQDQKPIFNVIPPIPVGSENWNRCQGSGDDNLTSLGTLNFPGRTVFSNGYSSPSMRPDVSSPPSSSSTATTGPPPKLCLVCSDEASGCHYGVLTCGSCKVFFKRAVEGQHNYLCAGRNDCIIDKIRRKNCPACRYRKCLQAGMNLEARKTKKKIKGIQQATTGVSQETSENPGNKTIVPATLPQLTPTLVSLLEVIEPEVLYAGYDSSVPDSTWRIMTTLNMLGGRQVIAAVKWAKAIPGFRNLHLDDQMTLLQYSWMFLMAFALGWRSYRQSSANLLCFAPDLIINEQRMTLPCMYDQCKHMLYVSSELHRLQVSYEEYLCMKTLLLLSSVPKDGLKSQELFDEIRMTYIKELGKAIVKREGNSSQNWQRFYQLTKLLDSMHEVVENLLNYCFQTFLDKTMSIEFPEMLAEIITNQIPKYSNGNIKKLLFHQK
# Chain of UniProt P42695 (P42695 whole entry, looked up): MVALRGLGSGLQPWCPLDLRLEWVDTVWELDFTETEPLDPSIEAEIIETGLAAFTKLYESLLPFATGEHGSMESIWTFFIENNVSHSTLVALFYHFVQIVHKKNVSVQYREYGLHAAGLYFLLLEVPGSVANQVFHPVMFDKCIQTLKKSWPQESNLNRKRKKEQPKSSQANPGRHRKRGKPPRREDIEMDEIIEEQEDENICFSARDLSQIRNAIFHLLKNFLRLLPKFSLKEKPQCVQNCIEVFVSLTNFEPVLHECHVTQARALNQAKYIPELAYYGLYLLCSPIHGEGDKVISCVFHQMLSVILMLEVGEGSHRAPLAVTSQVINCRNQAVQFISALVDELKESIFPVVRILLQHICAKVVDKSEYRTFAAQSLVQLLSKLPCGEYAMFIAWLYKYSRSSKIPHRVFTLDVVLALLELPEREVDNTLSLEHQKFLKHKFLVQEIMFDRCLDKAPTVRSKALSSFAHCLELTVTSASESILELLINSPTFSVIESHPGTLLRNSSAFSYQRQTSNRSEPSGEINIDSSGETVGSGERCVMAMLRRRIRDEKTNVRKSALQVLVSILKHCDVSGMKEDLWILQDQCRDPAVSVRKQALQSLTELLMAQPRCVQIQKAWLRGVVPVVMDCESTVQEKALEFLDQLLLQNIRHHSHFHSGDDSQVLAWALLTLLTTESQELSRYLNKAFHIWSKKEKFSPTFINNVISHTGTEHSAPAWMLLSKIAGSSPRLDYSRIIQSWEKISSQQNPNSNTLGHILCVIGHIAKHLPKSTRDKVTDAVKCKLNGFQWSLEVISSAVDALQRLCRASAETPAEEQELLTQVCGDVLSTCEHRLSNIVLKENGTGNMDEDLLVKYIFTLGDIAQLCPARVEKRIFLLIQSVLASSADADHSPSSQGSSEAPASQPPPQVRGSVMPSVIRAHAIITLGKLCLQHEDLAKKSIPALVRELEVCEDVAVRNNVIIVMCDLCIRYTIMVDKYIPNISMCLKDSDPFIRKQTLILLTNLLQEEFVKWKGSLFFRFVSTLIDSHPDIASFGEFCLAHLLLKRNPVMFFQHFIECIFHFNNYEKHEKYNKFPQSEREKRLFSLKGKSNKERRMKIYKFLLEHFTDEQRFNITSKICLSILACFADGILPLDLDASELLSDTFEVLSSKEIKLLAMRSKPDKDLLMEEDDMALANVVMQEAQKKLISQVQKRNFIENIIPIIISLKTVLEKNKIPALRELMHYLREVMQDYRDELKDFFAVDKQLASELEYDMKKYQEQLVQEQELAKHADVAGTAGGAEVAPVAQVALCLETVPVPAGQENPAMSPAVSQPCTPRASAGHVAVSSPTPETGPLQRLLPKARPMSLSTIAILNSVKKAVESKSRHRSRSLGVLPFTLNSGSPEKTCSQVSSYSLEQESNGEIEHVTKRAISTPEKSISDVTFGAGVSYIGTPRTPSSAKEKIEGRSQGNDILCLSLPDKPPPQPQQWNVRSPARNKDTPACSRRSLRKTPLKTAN
# Chain of UniProt Q96RE7 (Q96RE7 whole entry, looked up): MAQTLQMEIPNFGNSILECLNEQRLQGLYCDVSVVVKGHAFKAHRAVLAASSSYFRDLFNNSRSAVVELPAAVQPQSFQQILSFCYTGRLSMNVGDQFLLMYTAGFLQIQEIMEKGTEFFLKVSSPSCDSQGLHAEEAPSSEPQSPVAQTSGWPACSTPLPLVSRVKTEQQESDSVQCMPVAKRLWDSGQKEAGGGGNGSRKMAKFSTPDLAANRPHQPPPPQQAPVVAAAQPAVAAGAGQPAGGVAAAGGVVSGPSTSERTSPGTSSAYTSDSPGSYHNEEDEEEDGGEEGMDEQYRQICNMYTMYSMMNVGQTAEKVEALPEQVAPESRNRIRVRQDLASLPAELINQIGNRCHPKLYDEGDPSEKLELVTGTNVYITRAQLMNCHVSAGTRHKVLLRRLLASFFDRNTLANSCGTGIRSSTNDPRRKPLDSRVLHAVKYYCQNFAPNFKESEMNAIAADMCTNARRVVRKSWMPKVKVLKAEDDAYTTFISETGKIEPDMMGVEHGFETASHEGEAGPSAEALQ
# Chain of UniProt Q8TEW0 (Q8TEW0 whole entry, looked up): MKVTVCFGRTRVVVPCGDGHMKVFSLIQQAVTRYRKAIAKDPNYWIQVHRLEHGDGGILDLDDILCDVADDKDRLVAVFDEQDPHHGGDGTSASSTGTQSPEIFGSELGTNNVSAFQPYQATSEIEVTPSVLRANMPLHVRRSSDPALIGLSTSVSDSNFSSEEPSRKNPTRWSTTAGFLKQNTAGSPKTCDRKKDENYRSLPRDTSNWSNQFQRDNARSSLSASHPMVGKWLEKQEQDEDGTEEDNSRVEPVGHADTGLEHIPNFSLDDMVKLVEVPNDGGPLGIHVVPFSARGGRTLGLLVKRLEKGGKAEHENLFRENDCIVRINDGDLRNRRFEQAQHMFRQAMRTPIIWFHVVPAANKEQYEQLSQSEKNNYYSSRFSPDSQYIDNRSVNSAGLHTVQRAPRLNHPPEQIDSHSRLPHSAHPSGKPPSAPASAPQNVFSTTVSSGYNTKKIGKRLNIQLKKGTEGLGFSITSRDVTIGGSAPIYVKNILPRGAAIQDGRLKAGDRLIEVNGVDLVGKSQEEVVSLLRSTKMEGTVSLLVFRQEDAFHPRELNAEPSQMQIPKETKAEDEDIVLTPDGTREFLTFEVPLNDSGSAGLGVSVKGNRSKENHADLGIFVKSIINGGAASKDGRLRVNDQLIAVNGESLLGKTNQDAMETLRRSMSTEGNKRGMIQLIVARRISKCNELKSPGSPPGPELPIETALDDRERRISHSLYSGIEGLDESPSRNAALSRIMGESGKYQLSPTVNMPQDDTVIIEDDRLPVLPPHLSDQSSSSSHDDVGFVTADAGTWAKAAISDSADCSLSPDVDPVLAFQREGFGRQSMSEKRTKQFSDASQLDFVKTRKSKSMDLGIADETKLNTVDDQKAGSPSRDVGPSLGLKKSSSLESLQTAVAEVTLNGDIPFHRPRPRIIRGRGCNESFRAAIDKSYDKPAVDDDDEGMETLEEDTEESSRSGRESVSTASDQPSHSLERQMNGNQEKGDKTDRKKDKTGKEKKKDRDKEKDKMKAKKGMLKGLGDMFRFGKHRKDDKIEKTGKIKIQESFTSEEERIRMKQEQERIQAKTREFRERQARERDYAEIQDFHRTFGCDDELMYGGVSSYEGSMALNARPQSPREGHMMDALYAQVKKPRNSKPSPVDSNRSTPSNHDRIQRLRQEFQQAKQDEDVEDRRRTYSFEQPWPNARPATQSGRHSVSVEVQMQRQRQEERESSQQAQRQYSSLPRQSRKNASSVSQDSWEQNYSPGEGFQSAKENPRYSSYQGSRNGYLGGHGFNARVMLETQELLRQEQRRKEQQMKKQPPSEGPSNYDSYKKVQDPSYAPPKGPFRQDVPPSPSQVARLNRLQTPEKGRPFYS
# Chain of UniProt Q15843 (Q15843 whole entry, looked up): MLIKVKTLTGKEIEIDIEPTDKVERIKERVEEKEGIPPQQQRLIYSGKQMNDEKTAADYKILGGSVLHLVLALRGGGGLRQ
# Chain of UniProt P00480 (P00480 whole entry, looked up): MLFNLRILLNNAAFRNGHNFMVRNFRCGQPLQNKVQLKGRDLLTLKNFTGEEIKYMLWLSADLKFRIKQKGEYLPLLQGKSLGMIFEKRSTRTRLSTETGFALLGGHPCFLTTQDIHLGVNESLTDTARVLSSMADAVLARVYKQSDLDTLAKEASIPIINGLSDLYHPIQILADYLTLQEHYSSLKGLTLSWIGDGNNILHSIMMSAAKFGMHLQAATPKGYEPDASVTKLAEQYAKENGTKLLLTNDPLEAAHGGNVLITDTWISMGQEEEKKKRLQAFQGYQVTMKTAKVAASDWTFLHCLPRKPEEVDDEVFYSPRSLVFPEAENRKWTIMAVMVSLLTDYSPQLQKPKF
# Chain of UniProt Q4G0N4 (Q4G0N4 whole entry, looked up): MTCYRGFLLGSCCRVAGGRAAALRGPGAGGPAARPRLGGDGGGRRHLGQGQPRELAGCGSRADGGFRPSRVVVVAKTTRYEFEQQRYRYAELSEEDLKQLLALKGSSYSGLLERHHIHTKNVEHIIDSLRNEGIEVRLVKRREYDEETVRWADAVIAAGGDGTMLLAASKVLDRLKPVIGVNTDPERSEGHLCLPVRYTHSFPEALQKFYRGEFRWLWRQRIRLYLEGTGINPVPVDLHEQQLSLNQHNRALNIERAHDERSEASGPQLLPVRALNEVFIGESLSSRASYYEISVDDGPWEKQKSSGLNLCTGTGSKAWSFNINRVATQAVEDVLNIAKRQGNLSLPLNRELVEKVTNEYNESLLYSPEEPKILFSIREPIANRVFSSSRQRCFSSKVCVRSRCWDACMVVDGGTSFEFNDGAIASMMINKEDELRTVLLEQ
row,Target,log2 fold change
1,NUMBL (UniProt Q9Y6R0),-0.278 (inactive)
2,OPA1 isoform 2 (UniProt O60313),0.014 (inactive)
3,MTHFD1L (UniProt B7ZM99),0.036 (inactive)
4,PARD3 (UniProt Q8TEW0),0.004 (inactive)
5,NACC1 (UniProt Q96RE7),0.034 (inactive)
6,NEDD8 (UniProt Q15843),0 (inactive)
7,PANK4 (UniProt Q9NVE7),0.012 (inactive)
8,NAA35 (UniProt Q5VZE5),0.006 (inactive)
9,OGFR (UniProt Q9NZT2),0.053 (inactive)
10,MTMR6 (UniProt Q9Y217),0.087 (inactive)
11,OTC (UniProt P00480),0.282 (inactive)
12,NELFCD (UniProt Q8IXH7),0.012 (inactive)
13,NFATC2IP (UniProt Q8NCF5),-0.004 (inactive)
14,NUDT4 isoform 2 (UniProt Q9NZJ9),0 (inactive)
15,NADK2 (UniProt Q4G0N4),-0.036 (inactive)
16,NUP98 (UniProt P52948),-0.005 (inactive)
17,NR3C1 isoform 3 (UniProt P04150),-0.016 (inactive)
18,PAXBP1 (UniProt Q9Y5B6),0.025 (inactive)
19,NCAPD3 (UniProt P42695),0.003 (inactive)
20,NPLOC4 isoform 2 (UniProt Q8TAT6),-0.005 (inactive)
21,N4BP2 (UniProt Q86UW6),0.05 (inactive)
22,NCAPD2 (UniProt Q15021),0.021 (inactive)
23,NCAPG (UniProt Q9BPX3),-0.011 (inactive)
